system: HeLa; test: percent cells in G1/S phase; higher = more G1/S content; details: 10 µM; 20 h; hit class: G2/M-phase inhibitor
Experimental: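 HTS of 79,827 drug-like compounds at 10 uM. HeLa cells in 384-well plates were treated for 20 h, fixed, stained with Vybrant DyeCycle Green and scanned on an Acumen eX3 cytometer to give per-well cell cycle profiles. Only G2/M hits (>=67% G2/M) are listed.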

Structure (SMILES)	percent cells in G1/S phase [%]
CN1Cc2c(ccc3c2OCO3)[C@@H]2[C@H]1c1cc3c(cc1C[C@@H]2O)OCO3 [Chelidonine monohydrate (+)]	19.8

Reference: the supplement of paper PMC4237247
